Source: PubChem (Buhrlage Lab, Dana-Farber Cancer Institute and Novartis Institutes for BioMedical Research (Cambridge, Mass))
USP30 inh – inhibitors of human USP30 deubiquitinase | Ubiquitin carboxyl-terminal hydrolase 30 (Homo sapiens), Q70CQ3 | purified USP30, Ub-rhodamine cleavage fluorescence | inhibition, % at 25 µM | 47,000 compounds, 5.3% hits | AID 1645860, 2021
USP17 block – inhibitors of human USP17 deubiquitinase; Ubiquitin carboxyl-terminal hydrolase 17-like protein 5 (Homo sapiens), A8MUK1; purified USP17, Ub-rhodamine cleavage fluorescence, 3 h; inhibition, % at 50 µM; 47,000 compounds, 6.5% hits; AID 1645855, 2021
Target sequence (A8MUK1 whole entry, looked up): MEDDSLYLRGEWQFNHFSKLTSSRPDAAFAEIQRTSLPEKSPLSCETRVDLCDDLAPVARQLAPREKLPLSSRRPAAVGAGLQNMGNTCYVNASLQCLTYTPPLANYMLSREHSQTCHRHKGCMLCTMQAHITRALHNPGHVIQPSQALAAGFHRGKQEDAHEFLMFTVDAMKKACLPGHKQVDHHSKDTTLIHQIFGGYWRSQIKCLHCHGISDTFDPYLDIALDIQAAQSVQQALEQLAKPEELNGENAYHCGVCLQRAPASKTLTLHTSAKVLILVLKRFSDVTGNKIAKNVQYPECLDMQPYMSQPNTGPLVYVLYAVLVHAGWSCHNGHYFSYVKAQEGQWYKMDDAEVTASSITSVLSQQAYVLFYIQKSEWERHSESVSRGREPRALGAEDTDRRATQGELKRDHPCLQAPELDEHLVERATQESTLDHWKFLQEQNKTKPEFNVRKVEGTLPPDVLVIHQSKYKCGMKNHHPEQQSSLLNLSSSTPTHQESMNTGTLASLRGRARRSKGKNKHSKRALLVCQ
USP28 inh – inhibitors of human USP28 deubiquitinase; Ubiquitin carboxyl-terminal hydrolase 28 (Homo sapiens), Q96RU2; AID 1645857, 2021; purified USP28, Ub-rhodamine cleavage fluorescence, 30 min; 47,000 compounds, 3% hits; inhibition, % at 25 µM
The depositor's hits bear a star. An excerpt weighted towards active compounds, which were near 11% of everything screened. No stated cut-off is given here; in the data, active means inhibition above about 30%; inactive means the rest.

For Cc1ccccc1NC(=O)CSc1nc(-c2ccco2)nc2c1c(=O)n(C)c(=O)n2C the results were USP30 inh -5, USP17 block -2 and USP28 inh -8.
Screening Cc1cc(C(=O)N2CCCCC2)c2c(=O)n(Cc3cccc(C#N)c3)c(=O)n(C)c2n1 returned USP30 inh -7, USP17 block -14 and USP28 inh -9.
For CSCCC(NC(=O)c1cccs1)c1nnc2ccccn12 (configuration not stated) the results were USP30 inh -1, USP17 block -1 and USP28 inh 0.
For COc1cccc(CNCc2nc(NCc3cccc(OC)c3)c3c(C)c(C)sc3n2)c1 the results were USP30 inh 42*, USP17 block 16 and USP28 inh 37*.
Screening O=C(COc1ccccc1-c1nnc(-c2ccccc2)o1)Nc1ccccc1F returned USP30 inh 26, USP17 block 46* and USP28 inh 0.
`O=C(O)Cc1ccc(NC(=O)C2Cc3ccccc3C(=O)O2)cc1` (configuration not stated) gave USP30 inh 2, USP17 block -6 and USP28 inh 3.
`N#Cc1ccc(-c2ccc(OCC(=O)Nc3ccc4c(c3)CCC4)cc2)cc1` gave USP30 inh 44*, USP17 block 24 and USP28 inh 41*.
Screening Cc1cccc(NC(=O)c2cccnc2N2CCOCC2)c1 returned USP30 inh 9, USP17 block 7 and USP28 inh -5.
Screening O=c1[nH]c(-c2ccncc2)nc2c1CCN(Cc1ccccc1)C2 returned USP30 inh -10, USP17 block 0 and USP28 inh 0.
Screening O=C(O)CC(c1ccc2c(c1)OCO2)N1Cc2ccccc2C1=O (configuration not stated) returned USP30 inh 12, USP17 block 5 and USP28 inh 11.
Screening Cc1nnc(Sc2cc(C(=O)NCCN3CCCC3)c3ccccc3n2)s1 returned USP30 inh -12, USP17 block 52* and USP28 inh -9.
CC(Nc1cc(-c2ccccc2F)nc(-c2ccncc2)n1)c1ccccc1 (configuration not stated) was read as USP30 inh -212, USP17 block -16 and USP28 inh -52.
CCOC(=O)N1CCN(C(=O)c2cn(CC)c3ccc(S(=O)(=O)N4CCc5ccccc5C4)cc3c2=O)CC1 was read as USP30 inh -8, USP17 block 19 and USP28 inh 0.
COc1ccc(CCN2C[C@H]3CCN(C(=O)c4ccn[nH]4)CC[C@H]3S2(=O)=O)cc1 was read as USP30 inh -6, USP17 block -10 and USP28 inh -5.
Screening Cc1cccc(CNC(=O)C2CCN(c3cnc(N4CCOCC4)nc3)CC2)c1 returned USP30 inh -19, USP17 block -14 and USP28 inh -9.
For O=C(c1c(F)cccc1F)N1CCN(C(=O)c2cnn3ccccc23)CC1 the results were USP30 inh 31*, USP17 block 17 and USP28 inh 14.
Screening O=C(CSc1nnc2ccc(-c3ccccc3)nn12)Nc1ccc(F)cc1 returned USP30 inh 34*, USP17 block 43* and USP28 inh -4.
`CN(C)S(=O)(=O)c1cccc(COc2ccc(C#N)cc2)c1` gave USP30 inh 19, USP17 block 7 and USP28 inh 12.
Screening O=C(CCc1nc(-c2cccnc2)no1)Nc1ccc(F)cc1F returned USP30 inh -46, USP17 block -18 and USP28 inh -15.
`Cc1ccc(C(CC(=O)Nc2cccc(C)n2)N2Cc3ccccc3C2=O)cc1` (configuration not stated) gave USP30 inh 0, USP17 block 41* and USP28 inh 15.
COc1ccc2cc(CCNC(=O)C3(c4ccc(Cl)cc4)CCCC3)c(=O)[nH]c2c1 was read as USP30 inh 9, USP17 block 43* and USP28 inh 7.
Screening Cn1cc(C(=O)Oc2ccc(C#N)cc2)c(C(F)(F)F)n1 returned USP30 inh 7, USP17 block 0 and USP28 inh -3.
`O=C(Cn1c(COc2ccccc2)nc2ccccc21)Nc1cc(Cl)cc(Cl)c1` gave USP30 inh 31*, USP17 block 16 and USP28 inh 12.
`Cn1ncc2c(N3CCOCC3)nc(C(=O)NCc3ccc(Cl)cc3)nc21` gave USP30 inh 19, USP17 block 5 and USP28 inh 15.
`CCCCOc1ccccc1C(=O)Oc1ccc(-n2cnnn2)cc1` gave USP30 inh 17, USP17 block 11 and USP28 inh 29.
Screening COc1ccc(Cl)cc1S(=O)(=O)N(C)CC(=O)Nc1ccc2c(c1)OCCO2 returned USP30 inh -13, USP17 block -15 and USP28 inh -7.
`C/C(N)=C(/C#N)c1csc(N)n1` gave USP30 inh inactive, USP17 block -135 and USP28 inh -139.
`CCn1c(N2CCCC(C(=O)NCc3ccccc3)C2)cc(=O)n(C)c1=O` (configuration not stated) gave USP30 inh -30, USP17 block -28 and USP28 inh -20.
Screening Cc1c(C(=O)Nc2ccc(F)cc2)nnn1-c1cccc2c1CCN(Cc1ccncc1)C2 returned USP30 inh -17, USP17 block 8 and USP28 inh 6.
`CC(=O)Nc1cccc(NC(=O)Cn2ccc3cc(Br)ccc32)c1` gave USP30 inh 54*, USP17 block 61* and USP28 inh 62*.
`Cc1c(C)c2ccc(OCC(=O)NCc3ccncc3)c(C)c2oc1=O` gave USP30 inh 81*, USP17 block 46* and USP28 inh 22.
Screening CC(=O)c1cc(-c2ccc(F)cc2)n(CC(=O)NCc2ccc(N(C)C)cc2)c1C returned USP30 inh -109, USP17 block -8 and USP28 inh -5.
For COc1cc2c(cc1OC)-c1c(c(C(=O)N3CCCC3)nn1-c1ccccc1F)C2 the results were USP30 inh 99*, USP17 block 76* and USP28 inh 76*.
For Cc1nc(CN(C)C(=O)Cc2ccccc2)nc2c1CCC(=O)N2CCc1ccccc1 the results were USP30 inh -8, USP17 block -5 and USP28 inh -9.
CCc1cccc(NC(=O)Cc2c(C)nc(-c3ncccn3)[nH]c2=O)c1 was read as USP30 inh -25, USP17 block -65 and USP28 inh -12.
